# Assay results reported in the supplement of paper PMC9254222.
# Over roughly 1,100 compounds, “Wnt reporter firefly/Renilla luciferase ratio relative to plate median” has its median near 1.1; the highest 2% begin near 1.6. This excerpt belongs to a sample that is enriched for the highest values.
# System: HEK293T (UBE3A T485A transfected, BAR Wnt reporter)
# Test: Wnt reporter firefly/Renilla luciferase ratio relative to plate median (fold (linear ratio)); higher = more Wnt/beta-catenin reporter activation
# Conditions: 24 h
# Outline: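 Chemicals were robotically dosed at 0.01–100 uM for 24 h onto HEK293T cells, starting four hours after transfection with a BAR firefly luciferase Wnt reporter, TK-Renilla and an expression plasmid. The cells had been plated at 4500 cells/well in DMEM with 10% FBS at 37°C and 5% CO2. Following a Dual-Glo luciferase readout, the firefly/Renilla ratio served as the Wnt activity measure and raw Renilla as the cell health measure, both median-centred on each plate. Each value is the mean of four biological replicates.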
SMILES,Wnt reporter firefly/Renilla luciferase ratio (concentration: 0.01 uM),Wnt reporter firefly/Renilla luciferase ratio (concentration: 0.1 uM),Wnt reporter firefly/Renilla luciferase ratio (concentration: 1 uM),Wnt reporter firefly/Renilla luciferase ratio (concentration: 10 uM),Wnt reporter firefly/Renilla luciferase ratio (concentration: 100 uM)
N#CC(CCc1ccc(Cl)cc1)(Cn1cncn1)c1ccccc1 (stereo not drawn) [Fenbuconazole],1.07,1.01,1.03,0.614,0.347
CCCCC(CC)COC(=O)c1ccccc1C(=O)OCC(CC)CCCC (stereo not drawn) [Di(2-ethylhexyl) phthalate],0.948,0.902,1.01,1.09,0.42
O=C(O)C1C(C(=O)O)C2(Cl)C(Cl)=C(Cl)C1(Cl)C2(Cl)Cl (centres undefined) [Chlorendic acid],–,0.978,1.1,0.935,1.03
c1ccc2c(c1)Nc1ccccc1S2 [Phenothiazine],–,1.08,1.01,0.726,0.188
"Oc1c(Cl)cc(Cl)cc1Cl [2,4,6-Trichlorophenol]",–,0.821,1.09,1.37,0.524
CCOc1cccc([C@]2(N3CCN(c4ccccc4)CC3)CC[C@@H](C)CC2)c1.CS(=O)(=O)O,–,1.38,0.926,1.05,1.12
COC(=O)c1ccccc1C(=O)OC [Dimethyl phthalate],1.03,1.21,1.21,1.2,1.42
COc1ccc(C)cc1N [2-Methoxy-5-methylaniline],–,1.14,1.31,1.26,1.29
c1ccc(C2CO2)cc1 (centres undefined) [Styrene oxide],–,1.23,0.89,1.19,1.71
NC1=NC(O)C2C3OC4(O)OC(C(O)C2(N1)C4O)C3(O)CO (centres undefined) [Tetrodotoxin (TTX)],1.05,1.12,1.09,1.06,1.8
CC(C)OC(=O)Nc1cccc(Cl)c1 [Chlorpropham],1.45,1.78,1.23,1.47,0.823
O=P(O)(O)CCCl [Ethephon],0.756,1.23,1.18,0.988,1.19
CCCN(CCC)c1c([N+](=O)[O-])cc(C(C)C)cc1[N+](=O)[O-] [Isopropalin],–,1.07,1.04,1.11,1.31
NCCO.O=C(O)c1nc(Cl)ccc1Cl [Clopyralid-olamine],0.868,0.94,1.18,1.56,2.61
CON(C)C(=O)Nc1ccc(Cl)c(Cl)c1 [Linuron],1.1,0.829,1.11,1.17,0.524
CC(Oc1ccc(Cl)cc1Cl)C(=O)O (centres undefined) [Dichlorprop],1.16,1.21,1.22,1.24,1.32

SMILES,Wnt reporter firefly/Renilla luciferase ratio (concentration: 0.01 uM),Wnt reporter firefly/Renilla luciferase ratio (concentration: 0.1 uM),Wnt reporter firefly/Renilla luciferase ratio (concentration: 1 uM),Wnt reporter firefly/Renilla luciferase ratio (concentration: 10 uM),Wnt reporter firefly/Renilla luciferase ratio (concentration: 100 uM)
CS/C(C)=N/OC(=O)N(C)SN(C)C(=O)O/N=C(\C)SC [Thiodicarb],1.53,1.86,1.6,1.15,–
"O=[N+]([O-])c1ccc(Cl)c(Cl)c1 [3,4-Dichloronitrobenzene]",–,1.21,1.14,1.29,1.54
CON=C(C(=O)OC)c1ccccc1CON=C(C)c1cccc(C(F)(F)F)c1 [Trifloxystrobin],0.871,1.03,0.939,0.327,–
ClC1=C(Cl)[C@]2(Cl)[C@H]3[C@H]([C@@H]4C=C[C@H]3C4)[C@@]1(Cl)C2(Cl)Cl [Aldrin],–,1.2,0.895,1.15,1.43
"Clc1ccc(Cl)cc1 [1,4-Dichlorobenzene]",–,1.45,0.934,1.1,1.39
O=C(O)CNCP(=O)(O)O [Glyphosate],1.29,1.38,1.39,1.04,1.75
CNC(=O)Oc1cccc2c1OC(C)(C)O2 [Bendiocarb],1.3,1.17,1.01,0.983,1.38
CC(=O)N=C1C=CC(=O)C=C1,0.925,1.17,1,0.923,1.08
"Clc1ccc(Cl)c(Cl)c1 [1,2,4-Trichlorobenzene]",–,0.911,0.886,1.04,1.57
N#Cc1c[nH]cc1-c1cccc2c1OC(F)(F)O2 [Fludioxonil],0.759,0.842,0.847,1.04,0.858
"Oc1ccc(Cl)cc1Cl [2,4-Dichlorophenol]",–,1.06,1.15,1.36,1.47
COP(=O)(OC)O/C(C)=C/C(=O)N(C)C [Dicrotophos],1.29,1.12,1.1,0.957,1.09
CCOCCOC(C)=O [2-Ethoxyethyl acetate],–,1.05,0.896,1.18,1.3
CCC(C)n1c(=O)[nH]c(C)c(Br)c1=O (centres undefined) [Bromacil],0.919,1,0.995,0.904,0.896
CCOc1nc(F)cc2nc(S(=O)(=O)Nc3c(Cl)cccc3Cl)nn12 [Diclosulam],1.4,1.38,0.954,1.05,0.892
Nc1cc2c3c(c1)C(c1ccccc1)=N[C@@H](NC(=O)c1cccnc1)C(=O)N3CC2,–,1.19,0.977,1.24,0.802
